We go through eleven molecules from PubChem BioAssay (NCATS).

Assay [1] has as its target Peroxisome proliferator-activated receptor delta (Homo sapiens) (UniProt Q03181). Briefly: qHTS assay for small molecule agonists of peroxisome proliferator-activated receptor delta signaling (AID 588534).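 Further: 0% = DMSO basal wells and 100% = positive control agonist at 10 µM.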 In outline: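 Agonist-mode beta-lactamase reporter readout (CCF4 dye, 2 h at RT) after 18 h at 37 °C exposure to a titration; Hill-equation fitting gave EC50 and maximal response.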
A general note: qHTS replaces the single test concentration by a dilution series.

For assay [2], the target named is Peroxisome proliferator-activated receptor gamma (Homo sapiens) (UniProt P37231). Kind of assay: qHTS assay for small molecule antagonists of peroxisome proliferator-activated receptor gamma signaling (AID 588537; active means well fitted inhibition curve with a large enough effect in the signal ratio, with a control signal flat, not every such curve was filed as active; the % refers to the signal ratio;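 further: reporter cells co-stimulated with 50 nM rosiglitazone agonist during compound treatment; % of control where 0% means no effect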). In outline: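 Antagonist-mode β-lactamase reporter screen run as a titration series. HEK293 PPARγ-UAS-bla cells are stimulated with rosiglitazone (50 nM final) for 16 h, then CCF4 is read at 460/530 nm. Data are scaled between DMSO and rosiglitazone and fitted to the Hill equation.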

Assay [3] shares this target. Kind of assay: qHTS assay for small molecule agonists of peroxisome proliferator-activated receptor gamma signaling (AID 588536; active means well fitted curve in the direction sought with a large enough effect in the signal ratio, with a control signal flat, not every such curve was filed as active; the % refers to the signal ratio;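 further: 0% = DMSO basal wells and 100% = rosiglitazone at 2 µM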). In outline: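 This is an agonist-mode beta-lactamase reporter assay in HEK293 PPAR-gamma-UAS-bla cells with 1% charcoal/dextran FBS. Compound titrations ran 16 h at 37 C before CCF4 detection. EC50 and efficacy are Hill fits scaled to 2 uM rosiglitazone (100%) and DMSO basal.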

In assay [4] the target is Vitamin D3 receptor (Homo sapiens) (UniProt P11473). Kind of assay: qHTS assay for small molecule antagonists of vitamin D receptor signaling (AID 588541).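 Further: receptor activated by calcitriol during compound treatment; series mostly up to about 77 µM; on the % scale 0 is the no-effect control and ±100 the full control effect.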 In outline:
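Antagonist-mode beta-lactamase reporter assay: HEK293T VDR-UAS-bla cells were exposed to titrated compound alongside 1-alpha,25-dihydroxyvitamin D3 at 3 nM final for 16 h. Values were normalized to the 50 nM agonist control and DMSO basal, with IC50 and efficacy from Hill equation fits.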

The target is the same in assay [5]. Briefly: qHTS assay for small molecule agonists of vitamin D receptor signaling (AID 588543).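 Further: 0% = DMSO basal and 100% = reference agonist control.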 In outline: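 Measured: β-lactamase reporter activity (CCF4, 405 nm excitation, 460/530 nm emission) in HEK293T VDR-UAS-bla cells after 16 h compound exposure at 37 °C. Normalization against 50 nM 1α,25-dihydroxyvitamin D3 and DMSO; Hill-fit EC50.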
Assay [6] is described as follows: qHTS assay for small molecule agonists of retinoid X receptor alpha signaling (AID 588544).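 On activation: 0% = DMSO basal wells and 100% = reference agonist.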 Particulars: HEK293T RXRa-UAS-bla, beta-lactamase reporter, 18 h; 530 nm emission.
The target in assay [7] is Retinoic acid receptor RXR-alpha (Homo sapiens) (UniProt P19793). Described as above.
Assay [8] is described as follows: qHTS assay for small molecule antagonists of retinoid X receptor alpha signaling (AID 588546; active means well fitted inhibition curve with a large enough effect in the signal ratio, with a control signal flat, not every such curve was filed as active; the % refers to the signal ratio;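 further: cells stimulated with 9-cis-retinoic acid as agonist; on the % scale 0 is the no-effect control and ±100 the full control effect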). The following applies: HEK293T RXRa-UAS-bla, beta-lactamase ratio, antagonist mode; measured here: W530 green channel, cytotoxicity proxy. In outline: (§1)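 Beta-lactamase reporter inhibition, read as CCF4 fluorescence ratio (ex 405, em 460/530 nm) after 2 h at RT. HEK293T UAS-bla cells, 2500/well, were stimulated with 9-cis-RA at 500 or 100 nM final alongside test compound for 18 h at 37 C.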

A short description of assay [9]: qHTS assay for small molecule agonists of the antioxidant response element (ARE) signaling pathway (AID 651741; active means well fitted activation curve with a large enough effect in the signal ratio; the % refers to the signal ratio; further: % of control where 0% means no effect). In outline: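 Beta-lactamase reporter under ARE control in HepG2 cells, 2,000 per well, was induced by 16 h compound treatment at 37 C. Read-out was fluorescence from LiveBLAzer B/G FRET substrate after 2 h at room temperature.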
A short description of assay [10]: qHTS assay for small molecule activators of the p53 signaling pathway (AID 651743; active means well fitted activation curve with a large enough effect in the signal ratio, not every such curve was filed as active; the % refers to the signal ratio; further: series mostly up to about 92 µM; % of control where 0% means no effect). Particulars: HCT-116 p53RE-bla, beta-lactamase FRET ratio, 16 h; activation: stronger effect = higher value. In outline:
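After 16 hours compound treatment at 37 C, HCT-116 cells stably expressing p53RE-driven beta-lactamase were loaded with LiveBLAzer B/G FRET substrate for 2 hours at room temperature. Fluorescence intensity served as the p53 activation read-out.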

Assay [11] can be described thus: qHTS assay for environmental chemicals that activate the Aryl hydrocarbon Receptor (AhR) signaling pathway (AID 651777; active means well fitted curve in the direction sought with a large enough effect; an effect the other way counts as inactive or inconclusive; further: % of control where 0% means no effect; nearly all actives have a fitted effect of over 15% in size). The following applies: 1A2-DRE human hepatoma cells, luciferase, 24 h; activation: stronger effect = higher value. In outline: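 Quantitative HTS in stably transfected human liver-derived cells whose luciferase gene sits downstream of the CYP1A2 promoter and dioxin response element. After 24 hr exposure at 37 C, One-Glo luminescence was measured.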

Assay [12] concerns the target Peroxisome proliferator-activated receptor alpha (Homo sapiens) (UniProt Q07869). Kind of assay: qHTS assay for small molecule agonists of the peroxisome proliferator-activated receptor alpha (PPARalpha) signaling pathway (AID 651778; active means well fitted curve in the direction sought with a large enough effect; an effect the other way counts as inactive or inconclusive; further: % of control where 0% means no effect). Particulars: PathHunter PPARalpha complementation, chemiluminescence, 6 h; max response: stronger effect = higher value. In outline: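 Chemiluminescence from complemented enzyme reported PPARalpha activation in cells after 6 hr of compound treatment at 37 C. The detection reagent was incubated for 60 min at room temperature, and compounds were scored as agonists.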

Assay [13] in a line: qHTS assay for small molecule agonists of the antioxidant response element (ARE) signaling pathway measured by Nrf2-dependant transcriptional activity (AID 720636; active means well fitted curve in the direction sought with a large enough effect in the repeat runs; an effect the other way counts as inactive or inconclusive; further: % of control where 0% means no effect). In outline:
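Quantitative HTS format in HepG2 cells stably expressing an ARE-luciferase reporter; 16 hr compound treatment at 37 C, luciferase signal detected with ONE-Glo.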

Assay [14] is described as follows: qHTS assay for small molecule agonists of the antioxidant response element (ARE) signaling pathway measured by Nrf2-dependant transcriptional activity - cell viability counter screen (AID 720653; active means well fitted curve in the direction sought with a large enough effect in the repeat runs; an effect the other way counts as inactive or inconclusive; further: on the % scale 0 is the no-effect control and ±100 the full control effect). The following applies: ARE-bla HepG2 viability, CellTiter-Glo ATP luminescence, 16 h; max response: stronger effect = lower value. In outline:
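Cytotoxicity counter screen: intracellular ATP quantified by CellTiter-Glo luminescence in the same ARE-bla HepG2 plates, after 16 h compound exposure and a 2 h beta-lactamase substrate step.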

The nature of assay [15]: qHTS assay for cell viability of HEK293 cells (AID 743288; active means well fitted curve in the direction sought with a large enough effect; an effect the other way counts as inactive or inconclusive; further: on the % scale 0 is the no-effect control and ±100 the full control effect; nearly all actives have a fitted effect of over 50% in size). The following applies: ATP luminescence (CellTiter-Glo), 18 h; max response: stronger effect = lower value. In outline:
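HEK293, 18 h, 37 C, ATP luminescence. Cells at 2,000/well were allowed at least 5 h to settle before dosing; CellTiter-Glo developed 30 min at RT.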

A short description of assay [16]: qHTS assay for cell viability of the p53RE-bla HCT-116 cell line (AID 743292; active means well fitted curve in the direction sought with a large enough effect; an effect the other way counts as inactive or inconclusive; further: on the % scale 0 is the no-effect control and ±100 the full control effect; nearly all actives have a fitted effect of over 55% in size). In outline:
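Viability of compound-treated p53RE-bla HCT-116 cells is taken from ATP-dependent luciferase luminescence. Treatment lasts 16 h at 37 C after a 5 h settling period; detection follows 30 min at room temperature.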

Assay [17] addresses Nuclear receptor subfamily 1 group I member 2 (Rattus norvegicus) (UniProt Q9R1A7). Briefly: qHTS assay for small molecule activators of the rat pregnane X receptor (rPXR) signaling pathway (AID 651751; call rule not given here; further: 0% is about no effect). The following applies: rPXR reporter cells, luciferase (One-Glo), 24 h.
A short description of assay [18]: qHTS assay for small molecule activators of the human pregnane X receptor (PXR) signaling pathway (AID 720659; call rule not given here; further: 0% is about no effect).
Assay [19] in a line: qHTS assay for small molecule antagonists of peroxisome proliferator-activated receptor delta signaling (AID 588535; active means well fitted inhibition curve with a large enough effect in the signal ratio, with a control signal flat, not every such curve was filed as active; the % refers to the signal ratio;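 on max response: cells co-treated with a PPAR-delta agonist as stimulator during compound exposure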). The following applies: HEK293T PPARd-UAS-bla, beta-lactamase FRET ratio, 18 h; 460 nm channel. In outline:
(§2)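 Titrations were run on PPAR-delta-UAS-bla HEK293T cells in charcoal/dextran-stripped serum, incubated 18 h at 37 C. CCF4 fluorescence (460/530 nm) after 2 h RT; Hill equation yields IC50 and maximal response.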

For assay [20], the target named is Peroxisome proliferator-activated receptor delta (Homo sapiens) (UniProt Q03181). Described as above. In outline: as §2
Assay [21] has as its target Thyroid hormone receptor beta (Homo sapiens) (UniProt P10828). Kind of assay: qHTS assay for small molecule agonists of thyroid hormone receptor beta signaling (AID 588545).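 Further: 0% = DMSO only and 100% = 10 nM T3.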 In outline: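 Stimulation of a TR-driven beta-lactamase reporter was quantified in GripTite HEK 293 cells. Compound series ran for 18 hrs; curves were normalized to T3 and DMSO controls and fitted to yield EC50.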

The target of assay [22] is Retinoic acid receptor RXR-alpha (Homo sapiens) (UniProt P19793). Kind of assay: qHTS assay for small molecule antagonists of retinoid X receptor alpha signaling (AID 588546).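 Further: cells stimulated with 9-cis-retinoic acid as agonist; on the % scale 0 is the no-effect control and ±100 the full control effect.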 The following applies: HEK293T RXRa-UAS-bla, beta-lactamase ratio, antagonist mode. In outline:
as §1

Assay [23] has as its target Thyroid hormone receptor beta (Homo sapiens) (UniProt P10828). Briefly: qHTS assay for small molecule antagonists of thyroid hormone receptor beta signaling (AID 588547; active means well fitted inhibition curve with a large enough effect in the signal ratio, with a control signal flat, not every such curve was filed as active; the % refers to the signal ratio). The following applies: TR-UAS-bla HEK293, beta-lactamase ratio, antagonist mode, 18 h. In outline:
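Inhibition of T3-driven (0.4nM final) beta-lactamase reporter activity was measured over 0.59 nM to 92 uM compound after 18 h at 37 C. The cells were GripTite HEK293 TR-UAS-bla in charcoal/dextran-stripped serum, with CCF4 ratio read-out and IC50 from Hill fits.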

The nature of assay [24]: qHTS assay for small molecule activators of the nuclear factor-kappa B (NF-kB) signaling pathway (AID 651749; active means well fitted activation curve with a large enough effect in the signal ratio; the % refers to the signal ratio; further: series mostly up to about 77 µM; % of control where 0% means no effect). The following applies: NF-kB-bla ME-180 cells, beta-lactamase FRET ratio, 16 h; activation: stronger effect = higher value. In outline: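 Activation measured after 16 hr compound treatment at 37C, 5% CO2, of 2,000 ME-180 cells/well stably expressing an NF-kB response element–driven beta-lactamase reporter, via FRET-disruption fluorescence.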

Assay [25] concerns the target Voltage-gated inwardly rectifying potassium channel KCNH2 (Homo sapiens) (UniProt Q12809). Kind of assay: qHTS Assay for Small Molecule Inhibitors of the Human hERG Channel Activity (AID 588834; active means well fitted curve in the direction sought with a large enough effect; an effect the other way counts as inactive or inconclusive;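 further: potency means the concentration at half of the fitted maximal effect; lower thallium flux fluorescence means stronger hERG block; nearly all actives have a fitted effect of over 50% in size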). In outline:
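Homogeneous FluxOR thallium flux assay using hERG-expressing U2OS cells (BacMam). Compound treatment about 10 minutes preceded stimulation; reduced fluorescence taken as channel block.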

Molecules are shown by their SMILES. Results filed as inconclusive are left out. Calls of active or inactive are those of the source. Unless noted, the call rests on the fitted dose curve.

Sequence of Vitamin D3 receptor (Homo sapiens) (P11473 whole entry, looked up): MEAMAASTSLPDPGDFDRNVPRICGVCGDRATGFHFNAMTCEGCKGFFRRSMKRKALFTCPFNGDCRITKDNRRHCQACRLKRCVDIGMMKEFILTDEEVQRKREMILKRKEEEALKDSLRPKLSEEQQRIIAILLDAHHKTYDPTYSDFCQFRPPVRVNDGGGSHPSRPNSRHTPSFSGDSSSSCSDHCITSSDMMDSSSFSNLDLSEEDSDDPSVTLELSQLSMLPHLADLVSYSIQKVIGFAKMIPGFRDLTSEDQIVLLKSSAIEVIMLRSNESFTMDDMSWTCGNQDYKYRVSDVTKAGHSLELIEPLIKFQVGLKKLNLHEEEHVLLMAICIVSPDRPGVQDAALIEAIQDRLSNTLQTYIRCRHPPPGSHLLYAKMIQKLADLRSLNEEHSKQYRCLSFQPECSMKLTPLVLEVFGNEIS
Sequence of Peroxisome proliferator-activated receptor gamma (Homo sapiens) (P37231 whole entry, looked up): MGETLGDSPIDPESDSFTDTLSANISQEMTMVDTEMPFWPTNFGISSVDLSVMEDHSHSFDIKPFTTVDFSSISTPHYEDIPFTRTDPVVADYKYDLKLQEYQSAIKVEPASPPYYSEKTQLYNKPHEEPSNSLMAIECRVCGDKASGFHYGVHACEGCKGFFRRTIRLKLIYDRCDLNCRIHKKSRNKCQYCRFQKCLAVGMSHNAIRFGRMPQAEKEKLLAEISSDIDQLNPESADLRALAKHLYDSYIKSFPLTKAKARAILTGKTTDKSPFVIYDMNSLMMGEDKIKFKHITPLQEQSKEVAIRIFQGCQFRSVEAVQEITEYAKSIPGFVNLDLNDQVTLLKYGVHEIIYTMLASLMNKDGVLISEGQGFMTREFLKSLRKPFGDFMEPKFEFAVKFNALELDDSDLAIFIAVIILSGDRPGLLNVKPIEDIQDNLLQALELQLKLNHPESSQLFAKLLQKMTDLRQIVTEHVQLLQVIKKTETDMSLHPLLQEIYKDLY
Sequence of Peroxisome proliferator-activated receptor delta (Homo sapiens) (Q03181 whole entry, looked up): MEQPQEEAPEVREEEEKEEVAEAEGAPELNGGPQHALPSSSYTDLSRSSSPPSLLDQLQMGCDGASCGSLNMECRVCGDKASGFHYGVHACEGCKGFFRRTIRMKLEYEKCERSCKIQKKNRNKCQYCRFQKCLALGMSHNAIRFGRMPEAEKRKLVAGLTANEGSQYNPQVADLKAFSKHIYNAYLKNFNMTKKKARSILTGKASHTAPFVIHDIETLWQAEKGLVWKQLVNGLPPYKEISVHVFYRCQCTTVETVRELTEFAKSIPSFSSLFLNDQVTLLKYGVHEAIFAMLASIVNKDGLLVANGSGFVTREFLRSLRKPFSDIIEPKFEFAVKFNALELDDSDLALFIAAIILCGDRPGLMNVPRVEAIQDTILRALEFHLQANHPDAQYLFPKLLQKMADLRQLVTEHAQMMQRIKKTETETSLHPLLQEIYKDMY
Sequence of Retinoic acid receptor RXR-alpha (Homo sapiens) (P19793 whole entry, looked up): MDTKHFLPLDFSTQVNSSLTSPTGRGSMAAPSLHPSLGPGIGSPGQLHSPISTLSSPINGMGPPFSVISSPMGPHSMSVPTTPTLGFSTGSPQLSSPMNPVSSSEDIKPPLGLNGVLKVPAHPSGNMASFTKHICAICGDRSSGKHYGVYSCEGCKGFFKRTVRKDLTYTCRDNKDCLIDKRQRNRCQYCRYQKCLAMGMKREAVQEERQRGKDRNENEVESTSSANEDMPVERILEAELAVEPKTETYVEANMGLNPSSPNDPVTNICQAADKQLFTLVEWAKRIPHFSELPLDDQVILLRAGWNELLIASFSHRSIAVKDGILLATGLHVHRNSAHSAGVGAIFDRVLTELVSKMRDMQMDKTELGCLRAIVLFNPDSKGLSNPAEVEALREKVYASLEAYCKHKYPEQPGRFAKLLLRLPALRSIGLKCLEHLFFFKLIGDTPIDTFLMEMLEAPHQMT
Sequence of Peroxisome proliferator-activated receptor alpha (Homo sapiens) (Q07869 whole entry, looked up): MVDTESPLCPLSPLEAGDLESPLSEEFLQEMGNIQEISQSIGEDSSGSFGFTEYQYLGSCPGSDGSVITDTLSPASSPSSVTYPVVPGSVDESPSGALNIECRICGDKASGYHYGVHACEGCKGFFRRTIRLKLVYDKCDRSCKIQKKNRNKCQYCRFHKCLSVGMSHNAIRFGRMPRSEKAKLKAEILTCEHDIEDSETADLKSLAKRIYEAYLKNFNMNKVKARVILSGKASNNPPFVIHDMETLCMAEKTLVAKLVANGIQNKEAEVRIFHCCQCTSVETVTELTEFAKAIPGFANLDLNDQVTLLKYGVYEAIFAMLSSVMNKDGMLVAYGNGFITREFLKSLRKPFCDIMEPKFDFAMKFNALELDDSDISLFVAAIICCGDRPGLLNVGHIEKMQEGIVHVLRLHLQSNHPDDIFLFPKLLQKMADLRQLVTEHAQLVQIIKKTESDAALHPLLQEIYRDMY
Sequence of Thyroid hormone receptor beta (Homo sapiens) (P10828 whole entry, looked up): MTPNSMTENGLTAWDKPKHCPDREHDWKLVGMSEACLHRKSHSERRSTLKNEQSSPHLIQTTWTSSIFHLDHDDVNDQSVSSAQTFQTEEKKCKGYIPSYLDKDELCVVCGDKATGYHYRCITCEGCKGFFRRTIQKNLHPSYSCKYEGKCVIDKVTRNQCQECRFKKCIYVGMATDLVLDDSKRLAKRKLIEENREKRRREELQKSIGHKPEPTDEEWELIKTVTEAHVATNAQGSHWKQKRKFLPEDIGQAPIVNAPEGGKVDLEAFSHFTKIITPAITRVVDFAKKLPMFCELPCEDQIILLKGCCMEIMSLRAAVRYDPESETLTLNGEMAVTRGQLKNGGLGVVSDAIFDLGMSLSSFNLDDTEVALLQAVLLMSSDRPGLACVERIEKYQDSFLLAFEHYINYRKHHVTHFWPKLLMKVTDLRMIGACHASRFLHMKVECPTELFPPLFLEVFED
Sequence of Nuclear receptor subfamily 1 group I member 2 (Rattus norvegicus) (Q9R1A7 whole entry, looked up): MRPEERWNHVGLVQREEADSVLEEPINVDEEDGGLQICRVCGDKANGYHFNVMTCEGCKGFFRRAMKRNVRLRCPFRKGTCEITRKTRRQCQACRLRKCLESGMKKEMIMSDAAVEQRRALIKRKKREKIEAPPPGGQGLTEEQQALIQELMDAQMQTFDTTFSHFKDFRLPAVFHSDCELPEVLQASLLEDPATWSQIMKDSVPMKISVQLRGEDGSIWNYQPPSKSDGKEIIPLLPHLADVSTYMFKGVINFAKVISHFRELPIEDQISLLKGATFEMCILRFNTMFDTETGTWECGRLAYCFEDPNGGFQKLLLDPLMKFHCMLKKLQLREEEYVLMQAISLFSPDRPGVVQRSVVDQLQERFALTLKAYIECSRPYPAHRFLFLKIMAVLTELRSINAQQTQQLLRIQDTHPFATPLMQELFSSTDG
Sequence of Voltage-gated inwardly rectifying potassium channel KCNH2 (Homo sapiens) (Q12809 whole entry, looked up): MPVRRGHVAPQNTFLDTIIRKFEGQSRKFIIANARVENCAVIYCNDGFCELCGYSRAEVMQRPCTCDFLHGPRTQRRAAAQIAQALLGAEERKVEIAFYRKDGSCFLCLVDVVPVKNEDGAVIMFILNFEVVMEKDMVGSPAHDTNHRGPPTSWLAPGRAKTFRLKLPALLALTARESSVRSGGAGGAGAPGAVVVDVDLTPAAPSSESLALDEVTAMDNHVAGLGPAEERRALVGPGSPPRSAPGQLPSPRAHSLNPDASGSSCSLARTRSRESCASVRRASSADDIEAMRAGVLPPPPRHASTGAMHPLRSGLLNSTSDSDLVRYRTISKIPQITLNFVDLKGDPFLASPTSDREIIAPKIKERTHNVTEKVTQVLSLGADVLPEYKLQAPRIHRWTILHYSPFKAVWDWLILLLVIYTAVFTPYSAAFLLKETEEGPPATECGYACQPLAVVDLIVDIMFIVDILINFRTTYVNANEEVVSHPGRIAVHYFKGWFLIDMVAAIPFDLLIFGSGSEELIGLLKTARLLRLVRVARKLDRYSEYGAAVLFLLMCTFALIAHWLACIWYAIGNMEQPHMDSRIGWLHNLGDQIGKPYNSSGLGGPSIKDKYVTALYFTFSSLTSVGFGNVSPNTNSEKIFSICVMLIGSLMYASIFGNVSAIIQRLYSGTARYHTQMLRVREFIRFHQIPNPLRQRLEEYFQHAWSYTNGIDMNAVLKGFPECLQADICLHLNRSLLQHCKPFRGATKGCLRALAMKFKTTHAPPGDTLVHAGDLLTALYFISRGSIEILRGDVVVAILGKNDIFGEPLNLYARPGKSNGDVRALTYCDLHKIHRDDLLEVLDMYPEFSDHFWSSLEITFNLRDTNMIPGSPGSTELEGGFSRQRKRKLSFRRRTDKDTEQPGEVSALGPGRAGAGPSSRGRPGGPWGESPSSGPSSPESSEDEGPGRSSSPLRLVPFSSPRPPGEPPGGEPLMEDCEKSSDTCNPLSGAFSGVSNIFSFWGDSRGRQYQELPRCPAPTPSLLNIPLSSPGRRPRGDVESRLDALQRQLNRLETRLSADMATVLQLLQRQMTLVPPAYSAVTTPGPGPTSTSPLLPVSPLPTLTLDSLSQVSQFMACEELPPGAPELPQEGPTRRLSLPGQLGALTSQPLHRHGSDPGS

In the case of `O=Cc1cccc(Br)c1`, in assay [1], the molecule was called inactive.

In the case of `O=C(OCC1CCC2OC2C1)C1CCC2OC2C1` (configuration not stated), in assay [1], the call was inactive.

For the molecule `CCCCC(=O)N(C)C`, the result in assay [1] was inactive.

With `Cc1ccccc1C`, in assay [1], the outcome was inactive. Moreover, the Potency entry in assay [2] is “inactive”.

For `CCCCN(CCCC)CCCCCCN(CCCC)CCCC`, the outcome in assay [1] was inactive.

With `Cc1cc(Cl)ccc1N=CN(C)C`, the outcome in assay [1], in assay [5] and in assay [18] was inactive. Moreover, the Potency result in [3], in [2], in [4], in assay [7], in assay [9] and in [13] was “inactive” each time. In addition, the Potency result in assay [16] is “inactive”. For the same molecule, the max response in assay [6] is -2.15%; in assay [8], -3.88%; in assay [12] it was -0.583% (inactive); in assay [14] it was -12.3% (inactive); in [15], -10.1% (inactive); in [17] it was 1.62% (inactive). The activation is 0.7% (inactive) in [10] and 1.22% (inactive) in assay [11].

As for `CCC(C)(CC)c1cc(NC(=O)c2c(OC)cccc2OC)on1`, the result in assay [1] and in [5] was inactive. Also, the max response in [19] was 7.62%; in [6], 12.1%; in assay [8], 5.81%; in [22], -17.5% (inactive); in [12] it was -1.49% (inactive); in assay [15], -25.2% (inactive). In addition, the Potency entry in assay [20], in assay [3], in assay [2], in assay [7], in assay [21] and in assay [13] was “inactive” throughout. Moreover, the Potency entry in assay [16] is “inactive”. In addition, in assay [23], the activity change % (negative = inhibition) was 0.364% (inactive). Also, the activation in assay [24] is -0.691% (inactive); in [11] it was 0.26% (inactive).

With `Cc1cc(C)c(N)c(Cl)c1`, the result in assay [1] was inactive.

Consider `c1ccc2c(c1)Oc1ccccc1S2`, for which the molecule was called inactive in assay [1]. In addition, in assay [25], the Potency is 28.2 µM (active).

With `CC/C=C/CCCCCCCCCCOC(C)=O`, the outcome in assay [1] was inactive.

For `C=CC(=O)OCC(C)OCC(C)OCC(C)OC(=O)C=C` (configuration not stated), the molecule was called inactive in [1].
